Results taken from PubChem BioAssay (Tox21).
“And” between values parts separate entries of the source, which are not always exact repeats. Equal entries are not always repeated. Records with an inconclusive call do not appear. The source made the active and inactive calls. Unless noted, calls follow the shape of the full dose curve.

Columns and labels:
[1] = Nuclear factor erythroid 2-related factor 2/antioxidant responsive element (Nrf2/ARE) small molecule agonists: luciferase reporter gene qHTS assay in human keratinocytes (AID 1919969); also: nearly all actives have a fitted effect of over 35% in size; also: potency is read from the fitted curve at half-maximal effect
[2] = target: Gonadotropin-releasing hormone receptor (Homo sapiens) (UniProt P30968); assay: Human gonadotropin-releasing hormone receptor (GnRHR) small molecule agonists, calcium flux assay in GnRHR-HEK293 cells (AID 1920063); also: nearly all actives have a fitted effect of over 35% in size
Procedure, shortened: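 Stable human GnRHR HEK293 line. 18 h plating, then calcium dye for 1 h at 37 C. Agonist-mode compound addition from DMSO stocks; fluorescence monitored 3 min.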

[3] = target: KiSS-1 receptor (Homo sapiens) (UniProt Q969F8); assay: Human kisspeptin (KISS1R) small molecule agonists, calcium flux assay in KISS1R-HEK293 cells (AID 1920064; active = well fitted activation curve with a large enough effect in the repeat runs)
Procedure, shortened: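 After overnight (18 h) culture at 37 C/5% CO2, human KISS1R-HEK293 cells received calcium dye for 1 h, then test compound; emission at 540 nm (excitation 480 nm) was tracked for 3 min.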

[4] = G protein-coupled receptor (GPCR) small molecule agonists, calcium flux assay: HEK293 wild type cell line counter screen (AID 1920065)
Procedure, shortened: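 Following 18 h incubation at 37 C/5% CO2, plates got calcium dye for 1 h; compounds, ATP or DMSO were then pinned in and fluorescence followed kinetically (480/540 nm).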

[5] = p53 small molecule agonists, cell-based qHTS assay with human liver microsomes (AID 1963577);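 also: p53 response element beta-lactamase reporter cells with liver microsomes plus NADPH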
Procedure, shortened: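 With metabolic activation: human liver microsomes (0.5 mg/mL final) plus NADPH (0.5 mg/mL final) added alongside compounds to p53RE-bla cells; 16 h 37 C exposure; beta-lactamase read by LiveBLAzer fluorescence.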

[6] = p53 small molecule agonists, cell-based qHTS assay with rat liver microsomes (AID 1963578)
Procedure, shortened: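 Metabolic activation by rat liver microsomes and NADPH, each 0.5 mg/mL final, added right after compounds to p53RE-bla reporter cells (4,000/well, plated 5 h earlier). 16 h at 37 C, then LiveBLAzer substrate for 2 h at room temperature in the dark; fluorescence read-out.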

[7] = p53 small molecule agonists, cell-based qHTS assay with human liver microsomes: qHTS cell viability counter screen (AID 1963579); also: nearly all actives have a fitted effect of over 45% in size
Procedure, shortened: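 Metabolic activation used human liver microsomes and NADPH, both 0.5 mg/mL final, over 16 hours at 37 C on p53RE-bla cells (4,000/well). Cytotoxicity measured by CellTiter-Glo luminescence, 30 min at room temperature.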

[8] = p53 small molecule agonists, cell-based qHTS assay with rat liver microsomes: qHTS cell viability counter screen (AID 1963580); also: nearly all actives have a fitted effect of over 45% in size
Procedure, shortened: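 Cytotoxicity counter screen: intracellular ATP measured by CellTiter-Glo luminescence in the same wells as the beta-lactamase reporter read, on HCT-116 p53RE-bla cells exposed 16 h at 37 C to compounds with rat liver microsomes and NADPH, each 0.5 mg/mL final.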

[9] = p53 small molecule agonists, cell-based qHTS assay: qHTS cell viability counter screen (AID 1963581); also: nearly all actives have a fitted effect of over 45% in size
Procedure, shortened: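 qHTS counter screen: 16 h compound exposure at 37 C of p53RE-bla HCT-116 cells (4,000 per well, seeded 5 h prior), cell viability by ATP luminescence.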

[10] = p53 small molecule agonists, cell-based qHTS assay (AID 1963582; active = well fitted activation curve with a large enough effect in the signal ratio in the repeat runs, not every such curve was filed as active; the % refers to the signal ratio)
Procedure, shortened: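 Measured: fluorescence from cleaved LiveBLAzer substrate. System: p53RE-bla cells, 16 h compound treatment at 37 C, 2 h substrate step at room temperature.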

[11] = target: 5-hydroxytryptamine receptor 2A (Homo sapiens) (UniProt P28223); assay: 5-hydroxytryptamine receptor 2A (HTR2A) small molecule antagonists, cell-based qHTS assay (AID 1963586); also: nearly all actives have a fitted effect of over 45% in size
Procedure, shortened: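 CHO cells stably expressing human HTR2A were plated for 18 h at 37 C, then loaded with calcium dye for 1 h. Compounds were preincubated 5 min at room temperature before DOI (4 nM solution) was added. Kinetic fluorescence was read for 3 min.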

[12] = target: 5-hydroxytryptamine receptor 2A (Homo sapiens) (UniProt P28223); assay: 5-hydroxytryptamine receptor 2A (HTR2A) small molecule agonists, cell-based qHTS assay (AID 1963587); also: nearly all actives have a fitted effect of over 30% in size
Procedure, shortened: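 CHO cells stably expressing human HTR2A, plated 18 h, loaded with calcium dye 1 h at 37 C. Agonist mode: compounds added and intracellular calcium fluorescence recorded kinetically for 2 min at 1 sec intervals.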

[13] = target: Muscarinic acetylcholine receptor M1 (Homo sapiens) (UniProt P11229); assay: Cholinergic receptor muscarinic 1 (CHRM1) small molecule antagonists, cell-based qHTS assay (AID 1963588); also: nearly all actives have a fitted effect of over 40% in size
Procedure, shortened: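 Compounds were tested at 15 concentrations in three independent runs. Dye-loaded CHRM1-CHO cells were exposed 5 min at room temperature before stimulation by acetylcholine added at 50nM. Intracellular calcium was read kinetically on FDSS for 3 min.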

[14] = target: Muscarinic acetylcholine receptor M1 (Homo sapiens) (UniProt P11229); assay: Cholinergic receptor muscarinic 1 (CHRM1) small molecule agonists, cell-based qHTS assay (AID 1963589); also: nearly all actives have a fitted effect of over 35% in size
Procedure, shortened: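 Kinetic fluorescence (1 s intervals) of calcium-sensitive dye in human M1 CHO cells after compound addition; cells pre-incubated 18 h at 37 C/5% CO2 and dye-loaded 1 h.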

[15] = cAMP Responsive Elements (CRE) small molecule agonists, cell-based qHTS assay (AID 1963590)
Procedure, shortened: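 Test agents in DMSO were incubated 3 h at 37 C/5% CO2 with CRE-bla HEK 293T cells seeded 18 h earlier; LiveBLAzer B/G FRET substrate was added and read after 2 h at room temperature.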

[16] = cAMP Responsive Elements (CRE) small molecule antagonists, cell-based qHTS assay (AID 1963591; active = well fitted inhibition curve with a large enough effect in the signal ratio in the repeat runs, not every such curve was filed as active; the % refers to the signal ratio)
Procedure, shortened: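 Reporter line CRE-bla HEK 293T in dialyzed-FBS DMEM; cells preincubated 18 h, treated 3 h with compound plus NKH477 (0.25 uM final); LiveBLAzer FRET, 2 h RT.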

[17] = target: Beta-2 adrenergic receptor (Homo sapiens) (UniProt P07550); assay: Adrenergic beta2 receptor (ADRB2) small molecule agonists, cell-based qHTS assay (AID 1963593);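 also: CHO cells stably overexpressing human ADRB2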
Procedure, shortened: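 CHO cells stably over-expressing ADRB2 were plated overnight at 37C, then dosed with compounds plus a stimulation mix containing 100uM IBMX and 25uM Ro-20-1724 for 0.5hr at room temperature. cAMP was measured by HTRF competition, 1hr.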

[18] = target: D(2) dopamine receptor (Homo sapiens) (UniProt P14416); assay: Dopamine D2 receptor (DRD2) small molecule agonists, cell-based qHTS assay (AID 1963594); also: nearly all actives have a fitted effect of over 35% in size
Procedure, shortened: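 HEK293 cells stably expressing human DRD2, pre-treated with PDE inhibitor Ro20-1724 (0.1 mM final) and compound 10 min at room temperature, then stimulated with NKH477 (200nM […]) for 30 min. cAMP read by HTRF (665/620 nm).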

[19] = target: D(2) dopamine receptor (Homo sapiens) (UniProt P14416); assay: Dopamine D2 receptor (DRD2) small molecule antagonists, cell-based qHTS assay (AID 1963595; active = well fitted inhibition curve with a large enough effect in the signal ratio in the repeat runs, with a control signal flat; the % refers to the signal ratio)
Procedure, shortened: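 Readout: HTRF cAMP, cAMP-d2 competing with cellular cAMP for anti-cAMP cryptate, read after 1 h. Cells: DRD2-HEK293. Conditions: 0.1 mM Ro20-1724, 12 nM quinpirole, 200 nM NKH477, 30 min RT.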

[20] = target: Beta-2 adrenergic receptor (Homo sapiens) (UniProt P07550); assay: Adrenergic beta2 receptor (ADRB2) small molecule antagonists, cell-based qHTS assay (AID 1963592); also: series mostly up to about 92 µM; nearly all actives have a fitted effect of over 50% in size
Procedure, shortened: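 Assay format: CHO-ADRB2 cells, 18-20hr seeding at 37C/5% CO2, then compound plus 1nM isoproterenol agonist mix for 0.5hr RT. Homogeneous time-resolved fluorescence cAMP detection after 1hr, expressed as 665/615 nm ratio.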

Measured: Potency

Gonadotropin-releasing hormone receptor (Homo sapiens), sequence (P30968 whole entry, looked up): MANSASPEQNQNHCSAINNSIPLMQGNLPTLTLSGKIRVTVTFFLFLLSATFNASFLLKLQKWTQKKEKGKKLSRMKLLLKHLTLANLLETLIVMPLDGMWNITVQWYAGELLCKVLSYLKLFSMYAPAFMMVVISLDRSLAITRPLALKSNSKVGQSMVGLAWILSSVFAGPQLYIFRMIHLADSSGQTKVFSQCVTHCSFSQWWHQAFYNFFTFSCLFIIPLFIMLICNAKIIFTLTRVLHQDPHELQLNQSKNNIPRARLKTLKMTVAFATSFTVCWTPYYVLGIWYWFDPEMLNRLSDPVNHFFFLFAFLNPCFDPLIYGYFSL
D(2) dopamine receptor (Homo sapiens), sequence (P14416 whole entry, looked up): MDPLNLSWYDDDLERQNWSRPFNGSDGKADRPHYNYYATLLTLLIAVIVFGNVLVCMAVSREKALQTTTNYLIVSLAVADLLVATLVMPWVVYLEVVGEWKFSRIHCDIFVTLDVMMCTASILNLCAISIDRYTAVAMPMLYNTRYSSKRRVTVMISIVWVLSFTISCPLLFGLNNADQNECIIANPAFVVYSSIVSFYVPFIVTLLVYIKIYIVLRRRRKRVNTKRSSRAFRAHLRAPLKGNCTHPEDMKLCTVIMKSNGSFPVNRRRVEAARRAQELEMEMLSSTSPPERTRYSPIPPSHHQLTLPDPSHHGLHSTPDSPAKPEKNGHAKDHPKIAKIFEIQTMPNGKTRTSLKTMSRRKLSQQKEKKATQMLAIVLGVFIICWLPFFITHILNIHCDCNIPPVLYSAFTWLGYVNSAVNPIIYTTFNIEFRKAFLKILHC
Beta-2 adrenergic receptor (Homo sapiens), sequence (P07550 whole entry, looked up): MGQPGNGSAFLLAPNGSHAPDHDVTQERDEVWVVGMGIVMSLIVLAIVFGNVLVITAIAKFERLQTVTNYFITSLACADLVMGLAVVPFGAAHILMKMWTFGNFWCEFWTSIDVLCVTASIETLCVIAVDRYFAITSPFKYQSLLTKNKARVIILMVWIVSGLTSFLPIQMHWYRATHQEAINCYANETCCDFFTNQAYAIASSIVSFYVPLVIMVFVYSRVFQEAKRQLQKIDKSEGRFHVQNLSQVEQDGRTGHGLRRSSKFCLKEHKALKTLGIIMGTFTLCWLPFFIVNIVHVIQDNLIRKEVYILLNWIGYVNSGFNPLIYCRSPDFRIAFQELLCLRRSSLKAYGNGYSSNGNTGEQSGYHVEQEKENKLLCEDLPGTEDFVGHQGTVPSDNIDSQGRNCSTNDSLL
5-hydroxytryptamine receptor 2A (Homo sapiens), sequence (P28223 whole entry, looked up): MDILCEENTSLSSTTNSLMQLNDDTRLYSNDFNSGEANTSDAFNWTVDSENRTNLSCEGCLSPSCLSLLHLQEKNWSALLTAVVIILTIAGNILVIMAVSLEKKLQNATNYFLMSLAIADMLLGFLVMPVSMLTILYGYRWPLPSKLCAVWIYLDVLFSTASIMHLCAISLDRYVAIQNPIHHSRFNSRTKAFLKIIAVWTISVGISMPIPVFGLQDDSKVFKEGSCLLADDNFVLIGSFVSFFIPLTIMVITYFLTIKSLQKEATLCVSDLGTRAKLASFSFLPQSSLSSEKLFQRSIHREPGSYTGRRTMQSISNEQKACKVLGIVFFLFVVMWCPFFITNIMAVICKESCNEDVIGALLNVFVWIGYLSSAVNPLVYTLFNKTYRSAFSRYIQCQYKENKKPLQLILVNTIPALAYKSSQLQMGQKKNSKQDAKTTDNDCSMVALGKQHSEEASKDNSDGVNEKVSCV
KiSS-1 receptor (Homo sapiens), sequence (Q969F8 whole entry, looked up): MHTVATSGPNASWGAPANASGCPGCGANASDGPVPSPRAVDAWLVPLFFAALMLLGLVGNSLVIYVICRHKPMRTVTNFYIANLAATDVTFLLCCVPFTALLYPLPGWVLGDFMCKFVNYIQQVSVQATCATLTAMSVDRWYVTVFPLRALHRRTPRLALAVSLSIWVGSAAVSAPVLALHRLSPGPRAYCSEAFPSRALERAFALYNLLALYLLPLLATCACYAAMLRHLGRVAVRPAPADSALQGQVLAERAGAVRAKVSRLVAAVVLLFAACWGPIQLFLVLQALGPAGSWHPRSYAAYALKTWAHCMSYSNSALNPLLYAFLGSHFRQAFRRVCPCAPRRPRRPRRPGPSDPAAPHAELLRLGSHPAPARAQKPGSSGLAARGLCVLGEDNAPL
Muscarinic acetylcholine receptor M1 (Homo sapiens), sequence (P11229 whole entry, looked up): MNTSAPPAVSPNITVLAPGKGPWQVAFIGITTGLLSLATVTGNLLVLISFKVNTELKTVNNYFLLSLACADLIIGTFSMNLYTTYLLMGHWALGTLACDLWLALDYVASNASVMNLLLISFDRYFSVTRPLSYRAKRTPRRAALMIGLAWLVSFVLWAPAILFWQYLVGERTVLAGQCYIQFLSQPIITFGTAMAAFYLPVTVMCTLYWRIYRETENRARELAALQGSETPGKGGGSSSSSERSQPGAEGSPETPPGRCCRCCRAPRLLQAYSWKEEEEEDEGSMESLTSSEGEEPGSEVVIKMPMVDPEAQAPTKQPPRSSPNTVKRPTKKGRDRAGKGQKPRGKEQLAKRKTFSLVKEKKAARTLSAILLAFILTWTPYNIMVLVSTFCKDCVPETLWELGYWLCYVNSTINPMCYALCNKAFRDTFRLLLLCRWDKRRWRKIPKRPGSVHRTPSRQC

C[N+](C)(C)CCCCCC[N+](C)(C)C
not listed: [20]
inactive: all other assays above

OCCCc1ccccc1
not listed: [16]
inactive: all other assays above

CCCCCCCC=O
inactive: all assays above

O=C(O)c1ccccc1C(=O)O
inactive: all assays above

C=C(C)C(=O)OCCCCCCCCCCCC
not listed: [17]
inactive: all other assays above

CCCCC(CC)COC(=O)/C=C\C(=O)OCC(CC)CCCC (configuration not stated)
not listed: [11] | [15] | [17] | [18]
inactive: all other assays above

c1ccc(OCCOc2ccccc2)cc1
not listed: [11] | [14]
inactive: all other assays above

Cc1c(OCC(F)(F)F)ccnc1CS(=O)c1nc2ccccc2[nH]1 (configuration not stated)
active: [1] 24.3 µM and 33.5 µM
not listed: [11] | [12] | [13] | [14] | [18]
inactive: all other assays above

COC(=O)c1ccccc1
not listed: [20]
inactive: all other assays above

CC(C)=CCO
not listed: [16]
inactive: all other assays above

Cc1cccc(C(=O)O)c1
not listed: [17] | [19]
inactive: all other assays above

CC(C)[N+](C)(CCOC(=O)C1c2ccccc2Oc2ccccc21)C(C)C
not listed: [15]
inactive: all other assays above

O=S(=O)(O)c1ccc2cc(O)ccc2c1
not listed: [11] | [13]
inactive: all other assays above

CN(C)CCOC(C)(c1ccccc1)c1ccccn1 (configuration not stated)
not listed: [13]
inactive: all other assays above

Cc1ccc(Cl)cc1
not listed: [19]
inactive: all other assays above
